From PubChem BioAssay AID1159580 (chemical genetic matrix, 2015)
Values joined by “and” are separate entries in the source; they are usually repeats but may differ in a detail not shown here. Equal values may be shown once. Screen size: about 5,500 compounds; about 2,000 (36%) were called active. Inconclusive results (about 18%) are left out. No stated cut-off is given here; in the data, active means normalized growth mostly below about 0.91 (no sharp cut-off); inconclusive means no clear call, values can overlap the other calls; inactive means mostly above about 0.92. This is one part of the list.

Assay: chemical genetic growth profiling, strain panel (AID 1159580);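 further: tested at 20 µM; growth read once vehicle control cultures reached saturation at 30 °C; 1 = growth at the plate median or of vehicle wells; lower values mean less growth of the strain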
Conditions: S. cerevisiae deletion strains, growth OD

Measured: normalized growth

CCn1cc(C(=O)O)c(=O)c2cc(F)c(N3CCNC(C)C3)c(F)c21 (centres undefined)
inactive: locus YAL013W, strain DEP1, active compounds read low 0.989 | locus YAL021C, strain ccr4, active compounds read low 0.957 | locus YAL026C, strain drs2, active compounds read low 0.974 | locus YAL030W, strain snc1, active compounds read low 0.988 | locus YAL040C, strain CLN3, active compounds read low 0.984 | locus YBL061C, strain skt5, active compounds read low 0.962 | locus YBR009C, strain hhf1, active compounds read low 1.01 | locus YBR021W, strain FUR4, active compounds read low 0.982 | locus YBR023C, strain chs3, active compounds read low 0.986 | locus YBR171W, strain sec66, active compounds read low 0.975 | locus YBR229C, strain ROT2, active compounds read low 1 | locus YBR231C, strain swc5, active compounds read low 0.997 | locus YBR279W, strain paf1, active compounds read low 0.975 | locus YCL011C, strain gbp2, active compounds read low 0.971 | locus YCL016C, strain dcc1, active compounds read low 0.958 | locus YCL029C, strain bik1, active compounds read low 0.979 | locus YCL061C, strain MRC1 (second series), active compounds read low 0.997 | locus YCL061C, strain MRC1, active compounds read low 0.993 | locus YCL069W, strain vba3, active compounds read low 0.975 | locus YCR088W, strain abp1, active compounds read low 0.964 | locus YDL005C, strain med2, active compounds read low 0.97 | locus YDL035C, strain GPR1, active compounds read low 0.978 | locus YDL040C, strain nat1, active compounds read low 0.981 | locus YDL074C, strain BRE1, active compounds read low 1.02 | locus YDL101C, strain DUN1, active compounds read low 0.995 | locus YDL134C, strain PPH21, active compounds read low 0.985 | locus YDL185W, strain tfp1, active compounds read low 0.963 | locus YDL192W, strain arf1, active compounds read low 0.992 | locus YDR001C, strain nth1, active compounds read low 0.974 | locus YDR069C, strain doa4, active compounds read low 0.989 | locus YDR101C, strain arx1, active compounds read low 0.988 | locus YDR137W, strain rgp1, active compounds read low 0.949 | locus YDR150W, strain NUM1, active compounds read low 0.996 | locus YDR159W, strain sac3, active compounds read low 0.949 | locus YDR162C, strain NBP2, active compounds read low 0.98 | locus YDR195W, strain ref2 0.997 | locus YDR297W, strain sur2, active compounds read low 0.978 | locus YDR318W, strain mcm21, active compounds read low 0.976 | locus YDR334W, strain swr1, active compounds read low 0.975 | locus YDR335W, strain msn5, active compounds read low 0.968 | locus YDR363W, strain ESC2, active compounds read low 1.01 | locus YDR388W, active compounds read low 0.995 | locus YDR392W, strain spt3, active compounds read low 0.842 | locus YDR502C, strain sam2, active compounds read low 0.986 | locus YEL003W, strain gim4, active compounds read low 0.982 | locus YEL037C, strain rad23, active compounds read low 0.974 | locus YEL061C, strain CIN8 (second series), active compounds read low 0.975 | locus YEL061C, strain CIN8, active compounds read low 1.01 | locus YER002W, strain NOP16, active compounds read low 0.987 | locus YER015W, strain faa2, active compounds read low 0.988 | locus YER016W, strain bim1, active compounds read low 0.948 | locus YER110C, active compounds read low 0.984 | locus YER111C, strain swi4, active compounds read low 0.964 | locus YER155C, strain BEM2 (second series), active compounds read low 0.945 | locus YER155C, strain BEM2, active compounds read low 0.993 | locus YER167W, strain BCK2, active compounds read low 0.971 | locus YFR010W, strain ubp6, active compounds read low 1 | locus YGL078C, strain dbp3, active compounds read low 0.988 | locus YGL086W, strain mad1, active compounds read low 0.995 | locus YGL167C, strain pmr1, active compounds read low 0.98 | locus YGL173C, strain kem1, active compounds read low 0.993 | locus YGL227W, strain vid30, active compounds read low 0.981 | locus YGL240W, strain doc1, active compounds read low 1.01 | locus YGL248W, strain PDE1, active compounds read low 1.01 | locus YGL253W, strain hxk2, active compounds read low 0.98 | locus YGR078C, strain PAC10, active compounds read low 1.04 and 1.02 | locus YGR135W, strain pre9, active compounds read low 0.953 | locus YGR252W, strain gcn5, active compounds read low 0.991 | locus YHR013C, strain ard1, active compounds read low 0.984 | locus YHR027C, strain rpn1, active compounds read low 1 | locus YHR030C, strain SLT2, active compounds read low 0.988 and 1.03 | locus YHR079C, strain IRE1 (second series), active compounds read low 0.985 | locus YHR079C, strain IRE1, active compounds read low 1.06 | locus YHR094C, strain hxt1, active compounds read low 0.993 | locus YHR129C, strain ARP1, active compounds read low 0.991 | locus YHR142W, strain chs7, active compounds read low 0.948 | locus YHR200W, strain rpn10, active compounds read low 0.982 | locus YIL066C, strain RNR3, active compounds read low 1.01 | locus YIL073C, strain SPO22, active compounds read low 0.867 | locus YIL125W, strain kgd1, active compounds read low 0.998 | locus YIR030C, strain dcg1, active compounds read low 0.98 | locus YJL092W, strain hpr5, active compounds read low 0.99 | locus YJL095W, strain BCK1 (second series), active compounds read low 0.968 | locus YJL095W, strain BCK1, active compounds read low 1.03 and 1.01 | locus YJL115W, strain asf1, active compounds read low 0.967 | locus YJL129C, strain trk1, active compounds read low 0.931 | locus YJL134W, strain LCB3, active compounds read low 0.987 | locus YJL154C, strain vps35, active compounds read low 0.967 | locus YJL164C, strain tpk1, active compounds read low 0.975 | locus YJL166W, strain qcr8, active compounds read low 0.998 | locus YJL168C, strain set2, active compounds read low 0.999 | locus YJL187C, strain SWE1 (second series), active compounds read low 1.02 | locus YJR043C, strain POL32, active compounds read low 1.01 | locus YJR066W, strain TOR1, active compounds read low 0.956
